Measurements from PubChem BioAssay (EPA / NIEHS).
Results filed as inconclusive are left out. Activity calls are given as the source filed them. How the source made its calls: active means hit-call score of the fitted dose curve at least 0.9, where 1 is the maximum; inconclusive means response in the unintended direction; inactive means score below 0.9.

molecular target: Steroid hormone receptor ERR1 (Homo sapiens) (UniProt P11474); experiment: ATG_ERRa_TRANS: Attagene TRANS-FACTORIAL HepG2 Assay for human Estrogen-Related Receptor alpha (ERRa) (AID 2282971); conditions: HepG2 Attagene TRANS reporter, ERRa transactivation
Sequence (P11474 whole entry, looked up): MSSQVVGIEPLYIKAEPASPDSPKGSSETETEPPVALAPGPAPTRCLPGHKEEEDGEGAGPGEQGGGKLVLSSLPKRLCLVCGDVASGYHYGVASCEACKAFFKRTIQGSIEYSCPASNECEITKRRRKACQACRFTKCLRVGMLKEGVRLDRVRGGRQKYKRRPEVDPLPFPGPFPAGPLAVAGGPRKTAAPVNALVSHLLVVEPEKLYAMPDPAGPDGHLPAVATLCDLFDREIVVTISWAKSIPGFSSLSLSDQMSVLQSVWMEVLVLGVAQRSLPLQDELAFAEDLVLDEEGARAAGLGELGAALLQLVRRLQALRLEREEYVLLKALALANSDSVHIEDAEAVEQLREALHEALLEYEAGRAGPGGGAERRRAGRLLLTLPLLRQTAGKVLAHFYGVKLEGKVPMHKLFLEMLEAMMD
Protocol: ATG_TRANS is a cell-based, multiplexed-readout assay that uses HepG2, a human liver cell line, with measurements taken at 24 hours after chemical dosing in a 24-well plate.ATG_ERRa_TRANS is one of 30 assay component(s) measured or calculated from the ATG_TRANS assay. It is designed to make measurements of mRNA induction, a form of inducible reporter, as detected with fluorescence intensity signals by Reverse transcription polymerase chain reaction (RT-PCR) and Capillary electrophoresis technology.Data from the assay component ATG_ERRa_TRANS was analyzed into 1 assay endpoint. This assay endpoint, ATG_ERRa_TRANS, was analyzed in the positive analysis fitting direction relative to DMSO as the negative control and baseline of activity. Using a type of inducible reporter, measures of mRNA for gain-of-signal activity can be used to understand the reporter gene at the transcription factor-level as they relate to the gene ESRRA. Furthermore, this assay endpoint can be referred to as a primary readout, because this assay has produced multiple assay endpoints where this one serves a reporter gene function. To generalize the intended target to other relatable targets, this assay endpoint is annotated to the nuclear receptor intended target family, where the subfamily is steroidal.
Human liver HepG2 cells are transiently transfected with multiple reporter transcription units (MRTUs) in 6-well plates using FuGene 6 reagent (Roche; 3 ml FuGene/1 mg DNA). The MRTU constructs are regulated by a cis-regulating element (promoter). […] A major difference between the CIS and TRANS system is that in CIS activities of endogenous TFs are measured, whereas the TRANS assay evaluates changes in activities of exogenous, chimeric NR-Gal4 proteins. […] At the end of 24 hour incubation, total RNA was isolated using TriZol reagent (Invitrogen). The isolated RNA is then reverse-transcribed using oligo(dT) primer and Mo-MLV reverse transcriptase (Invitrogen) with DNAse I (Ambion) treatment for 30 min. The one-tenth of the produced cDNA was amplified by PCR using Taq DNA polymerase (Invitrogen) and two reporter sequence-specific primers. The PCR products were fluorescently labeled by primer extension with 6-arboxyfluorescein (6-FAM) 5'-labeled reporter sequence-specific primer (2 min at 95 C, 20 s at 68 C and 10 min at 72 C) and these products were digested with 5U of HpaI (New England Biolabs) for 2h at 37 C. The fragments were purified using Qiaquick PCR columns (Qiagen), analyzed on an ABI 3130xL genetic analyzer (Applied Biosystems) with peak positions identified by using a set of X-rhodamine (ROX)-labeled MapMarker1000 molecular weight standards (BioVentures). The raw capillary electrophoresis data was processed using Attagraph software (Attagene).

outcome, inactive:
CCCN(C1CCN(C(=O)C2CCNCC2)CC1)[C@@H]1CCc2ccc(OC)cc2C1
CN(C)c1ccc(Cc2ccc(N(C)C)cc2)cc1
CC[C@H]1CC[C@H](NCc2cc3c(cc2OC)[C@H]2C[C@H]2C(=O)N3C)[C@H](c2ccccc2)N1
CC/C(=C\C(=N/O)C(N)=O)C(C)[N+](=O)[O-] (stereo not given)
CCCCC(CC)COC(=O)c1ccc(C(=O)OCC(CC)CCCC)cc1 (stereo not given)
O=C(CCCCCCCCc1cccnc1)N1CCC(C=C(c2ccccc2)c2ccccc2)CC1
CCOC(=O)c1ccc(C2CCC(NC[C@H](O)COc3ccc(O)c(NS(C)(=O)=O)c3)CC2)cc1 (stereo not given in full)
COC(=O)c1c(Cl)c(Cl)c(C(=O)OC)c(Cl)c1Cl
CC(=O)OCCC(C)C
CNCc1ccc(NC(=O)c2c[nH]c3c2C(=O)CCC3)cc1
